Test results as given in PubChem BioAssay AID2685 (National Center for Advancing Translational Sciences (NCATS), 2010).
Several values for one entry are separate records, joined by “and”; a condition that tells them apart may be missing. Identical values can stand only once. Out of some 320,000 compounds screened, about 2,100 (0.66%) were called active. Not shown: some 53% with an inconclusive outcome. Calls follow the shape of the dose curve; as a rule, active = well fitted inhibition curve with a large enough effect in the signal ratio, with a control signal flat (not every such curve was filed as active); inconclusive = small, poorly fitted or top-dose-only effect, or effect the other way, or a change in a side signal; inactive = flat fitted curve, though single readings scatter; the % refers to the signal ratio. The full list was thinned out, with actives kept by preference.

Test: qHTS Assay for Lipid Storage Modulators in Drosophila S3 Cells;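 as to cell number change: cells counted by Cell Tracker Red CMTPX staining in the red channel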
Conditions: BODIPY lipid droplet fluorescence, 18-24 h, cells fed with added oleic acid; cell number change: measured here: cell count max response; series mostly up to 46.1 µM
How it was run: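 Laser-scanning cytometry quantifies lipid droplet accumulation (500–530 nm total intensity; droplet/cell object ratio) in oleic acid-fed (400 uM added) Drosophila S3 cells treated with a concentration series. 20 uM Triacsin C defined 100% inhibition.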
Potency is read from the fitted curve at half-maximal effect.

SMILES	Potency	cell number change
CCCC(C(=O)NCCC(C)C)N(Cc1ccccc1)C(=O)c1snc(C(N)=O)c1N (stereo not drawn)	3.66 µM (active)	-3.86%
O=C(CCCN1C(=O)/C(=C/c2ccccc2)SC1=S)N1CCOCC1	inactive	15.4%
CN1CCN(C(c2cccnc2)c2ccc3cccnc3c2O)CC1 (stereo not drawn)	inactive	8.11%
O=C(COc1ccccc1[N+](=O)[O-])N/N=C/C=C/c1ccco1	inactive	-6.08%
Cc1nnsc1S(=O)c1ccccc1Cl (stereo not drawn)	inactive	-9.44%
Cc1ccc(NC(=O)c2cccc(N3C(=O)C4C5CCC(C5)C4C3=O)c2)c(C)c1 (stereo not drawn)	inactive	26.1%
CC1(C)OC(=O)CC1C(=O)NCc1ccccc1 (stereo not drawn)	1.84 µM (active)	7.5%
CC(=O)NC(c1ccco1)c1cc(F)c2cccnc2c1O (stereo not drawn)	inactive	-4.72%
O=C(Cc1ccc(F)cc1)Nc1c(C(=O)N2CCN(c3ncccn3)CC2)oc2ccccc12	inactive	26.3%
COc1ccc(CCN(C)C(=O)c2cc(-c3ccccc3)nc3ccccc23)cc1OC	inactive	-2.7%
COc1ccc(CC(=O)Nc2cccc(S(=O)(=O)N3CCOCC3)c2)cc1OC	23.1 µM (active)	-21.4%
O=C(O)CCC(=O)Nc1ccc(OCC2CCCO2)cc1 (stereo not drawn)	inactive	20.5%
CCC(C)N1C(=O)S/C(=C/c2ccc(N3CCOCC3)cc2C)C1=O (stereo not drawn)	inactive	12.1%
CN(C)S(=O)(=O)Nc1cccc(Br)c1	inactive	0.321% and 14.1%
COc1ccc(-n2c(=S)[nH]c3cc(C(=O)NCc4ccccc4)ccc3c2=O)c(OC)c1	inactive	8.56%
CCCCC[n+]1ccn(C2=C([O-])c3ccccc3C(=O)/C2=N\S(=O)(=O)c2ccc(Br)cc2)c1	inactive	
O=c1c2cnn(-c3ccccc3)c2ncn1Cc1ccco1	32.6 µM (active)	1.65%
COC(=O)c1sc(N)c(C(=O)OC)c1COC(=O)C12CC3CC(CC(O)(C3)C1)C2	inactive	-15.1%
CC(Oc1ccc2c3c(c(=O)oc2c1)CCC3)C(=O)NCc1ccccn1 (stereo not drawn)	inactive	1.9%
Cc1ccc(NC(=O)CS(=O)CC(=O)Nc2ccccc2-c2ccc(C)o2)cc1 (stereo not drawn)	inactive	17.8%
COc1ccc(C)cc1NC(=O)C1CCN(S(=O)(=O)c2cccc3cccnc23)CC1	10.3 µM (active)	-24.8%
Cc1cc(C(=O)COC(=O)/C=C/c2cccc(F)c2)c(C)n1C	inactive	5.66%
COC(=O)CNC(=O)CSc1nc(N)cc(=O)[nH]1	inactive	-9.53%
NC(=O)c1cc(C(=O)Cc2ccc(Cl)cc2)c[nH]1	inactive	23.6%
O=C(Nc1ccccc1N1CCCCC1)c1ccc(Cl)cc1	inactive	12%

SMILES	Potency	cell number change
CC1(C)Cc2c(sc(NC(=O)C(=O)NCC3CCCO3)c2C(N)=O)CO1 (stereo not drawn)	inactive	-4.25%
O=C(O)c1ccccc1C(=O)N1CC=C(c2ccccc2)CC1	inactive	1.73%
O=C(COc1ccc(/C=N/NC(=O)c2ccccc2Br)cc1)Nc1ccccc1	18.4 µM (active)	-20.5%
O=C1C(=Cc2cccs2)C(=O)c2ccccc21	18.4 µM (active)	-7.62%
CCOC(=O)CS(=O)(=O)c1ccccc1	inactive	1.52%
COc1ccc(N2CCN(C(=O)CSc3nnc4c5cc(C)ccc5n(C)c4n3)CC2)cc1	inactive	15.5%
COc1ccc(NC(=S)NC(=O)C2CCC2)cc1	inactive	-5.57%
CCOc1cc(C(c2c(C)[nH][nH]c2=O)c2c(C)[nH][nH]c2=O)ccc1OS(=O)(=O)c1ccc(C)cc1	inactive	16%
COC(=O)/C=C1\NCCNC1=O	inactive	9.92%
CC(C)c1ccc(CNCCCSc2ncccn2)cc1	inactive	-5.03%
COc1ccc(CCNC(=O)C(=O)NCC2OCCN2S(=O)(=O)c2cccs2)cc1 (stereo not drawn)	inactive	0.232%
CC(=C\C(=O)O)/C(=C/c1ccc(C)o1)C(=O)O	inactive	-12.8%
COc1ccc(NC(=O)Nc2nnc(-c3cccs3)s2)cc1	inactive	-11.4%
Cc1ccccc1OCCC(=O)OCC(=O)Nc1ccc(C(N)=O)cc1	inactive	0.749%
COCCn1ccc2c(OCC(=O)NCc3ccccc3)cccc2c1=O	inactive	-6.52%
CSc1cccc(NC(=O)N2CCc3ccc(NC(=O)c4ccccn4)cc3C2)c1	inactive	-11.2%
O=C(CNS(=O)(=O)c1cccc2nonc12)NCc1ccc(F)cc1	inactive	
COc1ccccc1NC(=O)c1ccc2snnc2c1	inactive	5.09%
CC(C)N1CCc2c(sc(NC(=O)c3ccc(S(=O)(=O)N4CCOCC4)cc3)c2C(N)=O)C1	inactive	0.268%
O/N=C1\CCC\C1=C/c1ccco1	inactive	0.139%
CCOC(=O)c1cc2sc(C)cc2n1CC(=O)NCCc1ccccc1	inactive	5.86%
Cn1c(-c2sc3cc(C(F)(F)F)cnc3c2-c2cccs2)n[nH]c1=S	inactive	-11.9%
COCCCNC(=O)CN(c1cc(OC)ccc1OC)S(=O)(=O)c1ccccc1	inactive	13.9%
COc1ccc2sc(-c3ccccc3OC)c(C#CCCO)c2c1	inactive	-1.81%
COc1cccc(NC(=O)COC(=O)CCn2c(C)csc2=O)c1	inactive	-50%

SMILES	Potency	cell number change
CCc1cc(C(=O)OC)c(NC(=O)CC2Nc3cc(C)c(C)cc3NC2=O)s1 (stereo not drawn)	inactive	-3.56%
CCS(=O)(=O)N1CCCC(C(=O)NCCc2ccccc2)C1 (stereo not drawn)	25.9 µM (active)	-14.3%
CCn1c(=O)c2sccc2n2c(CCCC(=O)N3CCN(c4ccccn4)CC3)nnc12	23.1 µM (active)	-5.66%
COc1ccc(NC(=O)Cc2ccc(C)c(C)c2)cc1Cl	inactive	-32.8%
Cc1ccc(C(=O)NC2CCS(=O)(=O)C2)cc1S(=O)(=O)N1CCOCC1 (stereo not drawn)	inactive	10.2%
CCOC(=O)Cc1csc(NC(=S)NC(=O)c2ccc(F)cc2)n1	10.3 µM (active)	-14.9%
CC(CN1CCCC(C(N)=O)C1)c1ccccc1 (stereo not drawn)	inactive	-8.59%
CCOC(=O)Cn1c(=O)c2c(nc3n2CCS3)n(C)c1=O	inactive	2.48%
Cc1cc(=O)[nH]c(SCC(=O)O)c1C#N	inactive	-1.88%
O=C(CNS(=O)(=O)c1ccccc1)OCC(=O)c1ccc(F)cc1	inactive	14.3%
Cc1ccc(-c2nc(CS(=O)CC(=O)NCCCc3ccccc3)c(C)o2)cc1 (stereo not drawn)	inactive	13.7%
COCc1cc(C)nc(SCC(=O)Nc2ccccc2N2CCOCC2)c1C#N	13 µM (active)	-22.4%
COc1ccc(Cn2c(CCC(=O)N3CCN(c4ccccn4)CC3)nc3ncccc3c2=O)cc1	inactive	-8.69%
Cc1cc(NS(=O)(=O)c2ccc(NC(=O)COc3ccc(Br)cc3)cc2)nc(C)n1	18.4 µM (active)	
Cc1cnc(C(=O)N2CCCC(C(=O)c3cccc(OC(C)C)c3)C2)cn1 (stereo not drawn)	inactive	-12.5%
c1cncc(-c2cn(C[C@H]3CC[C@@H]([C@@H]4CC[C@H](Cn5cc(-c6cccnc6)nn5)O4)O3)nn2)c1	14.6 µM (active)	9.88%
CCCc1cc(=O)oc2cc(C)cc(OCC(=O)NCc3cccnc3)c12	inactive	-12.5%
O=C(C1COc2ccccc2O1)N1CCCCC1 (stereo not drawn)	inactive	3.75%
CCOc1ccccc1N1CC(C(=O)N2CCOCC2)CC1=O (stereo not drawn)	inactive	13.3%
CC(=O)c1c(C)[nH]c(C(=O)Nc2ccc3c(c2)OCCO3)c1C	inactive	-13.3%
O=C(N/N=C/c1ccccc1)c1ccc(NC(=O)c2ccc(F)cc2)cc1	inactive	8.73%
O=c1[nH]n2cc(-n3cc([N+](=O)[O-])cn3)cnc2c1Br	inactive	
Cc1nc2sc3c(c2c(=O)o1)CCCC3	29.1 µM (active)	5.3%
O=S(=O)(Nc1ccc2nc(N3CCOCC3)sc2c1)c1ccc(Cl)cc1	inactive	-15.7%
Cc1cc(NC(=O)C(C)SCC(=O)OC(C)C(=O)Nc2ccccc2C)no1 (stereo not drawn)	inactive	31.1%

SMILES	Potency	cell number change
Cc1cc(C)n(-c2ccc(Cl)c(C(=O)Nc3ccc(OC(F)(F)F)cc3)n2)n1	inactive	14.5%
COCC(C)NS(=O)(=O)c1ccc(C(=O)NCCCn2ccc3ccccc32)cc1 (stereo not drawn)	inactive	-2.38%
Cc1nc(Cl)sc1C(=O)Nc1ccc(C(F)(F)F)cc1	1.64 µM (active)	-0.73%
Cc1ccc(NC(=O)c2cccs2)cc1[N+](=O)[O-]	inactive	-1.31%
COc1ccc(NC(=O)CCn2c(=O)c3cccn3c3ccccc32)cc1	inactive	-20.6%
CCN(CC(=O)NC1CCCC1)S(=O)(=O)c1ccc(C)cc1	inactive	
CN(C)CCCN(C(=O)c1ccc(S(=O)(=O)N2CCOCC2)cc1)c1nc2ccc(F)cc2s1	inactive	15.4%
CCOC(=O)C1=CN(c2cccc(F)c2)C=C(C(=O)OCC)C1c1cc(OC)c(O)c([N+](=O)[O-])c1	inactive	
CCCCN(C(=O)c1cccc(S(=O)(=O)N2CC(C)OC(C)C2)c1)c1c(N)n(CC(C)C)c(=O)[nH]c1=O (stereo not drawn)	inactive	
COc1ccc(N(C(C)C(=O)NC2CCCCCC2)S(C)(=O)=O)cc1 (stereo not drawn)	5.17 µM (active)	22.1%
CCOc1ncccc1C(=O)Nc1cccc(C(=O)Nc2cccc(S(=O)(=O)CCO)c2)c1	inactive	-9.36%
CCNC(=S)Nc1cccc([N+](=O)[O-])c1	inactive	16.5%
C/C(Cl)=C\Cn1c(NCCc2ccccc2)nc2c1c(=O)n(C)c(=O)n2C	6.51 µM (active)	-18.8%
CCn1cc(C(=O)OCC(=O)OC2CC(C)CCC2C(C)C)c(=O)c2ccc(C)nc21 (stereo not drawn)	inactive	
CCCN1CCC(N2CCCC(C(=O)O)C2)CC1 (stereo not drawn)	inactive	9.47%
Cc1ccc2c(COC(=O)c3ccccc3OC(F)F)cc(=O)oc2c1	inactive	26.6%
O=S(=O)(c1ccccc1)n1ccc2ccccc21	inactive	-15.8%
COc1cc(-n2c(=O)c3ccccc3n(CC(=O)c3ccc(Br)cc3)c2=O)cc(OC)c1OC	inactive	7.89%
O=[N+]([O-])c1ccc(N2CCCC2)nc1N1CCCC1	inactive	16.9%
O=C(CN1C(=O)CCS(=O)(=O)c2ccccc21)Nc1ccc2c(c1)OCCO2	inactive	-1.7%
Cc1cc2cc(CN(Cc3cccs3)S(=O)(=O)c3ccc4c(c3)OCCO4)c(=O)[nH]c2cc1C	inactive	5.28%
O=C(COC(=O)CCc1c[nH]c2ccccc12)Nc1cc([N+](=O)[O-])ccc1Cl	inactive	17.2%
Cc1ccc(C(=O)OCC(=O)Nc2ccc3c(c2)OCO3)cc1S(=O)(=O)N1CCOCC1	inactive	-2.32%
